Data: PubChem BioAssay (NCATS)
Records with an inconclusive call do not appear. The source made the active and inactive calls. Unless noted, the call rests on the fitted dose curve; in most records, active means well fitted curve in the direction sought with a large enough effect; inconclusive means small, poorly fitted or top-dose-only effect, or another doubt; inactive means no such curve, though single readings can be large; an effect the other way counts as inactive or inconclusive.

Legend:
[1] = AP1 Signaling Pathway (AID 357; active means well fitted curve in either direction with a large enough effect, not every such curve was filed as active;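 further: ME-180 reporter cells stimulated with EGF at its EC50 level; on the % scale 0 is the no-effect control and ±100 the full control effect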); details: ME-180 AP-1-bla reporter, EGF-induced, beta-lactamase ratio, 5 h; at 38 µM (top of the series)
Method in brief: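 A ratiometric CCF4 readout (405 nm excitation; 460 and 530 nm emission) quantified AP-1-driven beta-lactamase in ME-180 cells after 5 h with compound and EC50 EGF; AC50 values were derived for activators and inhibitors.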

[2] = target: Cytochrome P450 1A2 (Homo sapiens) (UniProt P05177); test: p450-cyp1a2 (AID 410; calls by dose curve;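 further: -100% = full effect of reference inhibitor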)
Method in brief: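 Read-out is luminescence from luciferin produced by CYP1A2 demethylation of Luciferin-ME (100uM, at Km). Detection reagent stopped the 60 min NADPH-dependent reaction; signals were normalized to 57 uM furafylline.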

[3] = Stat Signaling Pathway (AID 446; active means well fitted curve in either direction with a large enough effect, not every such curve was filed as active;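 further: ME-180 cervical cancer cells given 40 pM IL-6 alongside compound; SIE-controlled beta-lactamase reporter measured as 460/530 nm FRET emission ratio; on the % scale 0 is the no-effect control and ±100 the full control effect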); details: ME-180 (cervical carcinoma) SIE beta-lactamase reporter, IL-6 stimulated, 5 h; at 38 µM (top of the series)
Method in brief: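 FRET read-out (405 nm excitation, 460/530 nm emission) of a beta-lactamase reporter under a STAT-inducible element in ME-180 cervical carcinoma cells. Cells with compound receive 40 pM IL-6 for 5 h. Values are normalised to AC90 stimulation and AC90 JAK-inhibitor controls.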

[4] = target: Glucocorticoid receptor (Homo sapiens) (UniProt P04150); test: GR-GFP Redistribution (AID 450;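 active means compounds whose dose series gives a full or clear partial fitted curve of increased nuclear translocation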; further: potency means the concentration at half of the fitted maximal effect); details: U2OS GR-GFP nuclear translocation, laser cytometry, 2 h
[5] = target: Glucocorticoid receptor (Homo sapiens) (UniProt P04150); test: GR-EFC Redistribution (AID 451; calls by dose curve; further: potency means the concentration at half of the fitted maximal effect); details: CHO-K1 GR-EFC translocation, beta-gal luminescence, 2 h
Method in brief: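 CHO-K1 cells stably expressing nuclear-localized β-gal enzyme acceptor and GR fused C-terminally to the enzyme donor fragment; ligand-driven nuclear translocation restores β-gal by complementation. Compounds titrated up to 46 uM final, 2 h at 37 °C; luminescence read.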

[6] = target: 3',5'-cyclic-AMP phosphodiesterase 4B (Homo sapiens) (UniProt Q07343); test: qHTS Assay for Inhibitors of PDE-IV (AID 607; active means well fitted activation curve with a large enough effect in the main read-out, with a control signal flat, not every such curve was filed as active; further: % of control where 0% means no effect)
Method in brief: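 Cell-based read-out of cAMP via a modified cyclic nucleotide-gated channel and membrane potential dye (535/590 nm) in HEK293 cells expressing PDE4 endogenously. Compounds tested up to 22.9 uM final; 100 uM RO 20-1724 reference.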

[7] = target: Guanine nucleotide-binding protein G(i) subunit alpha-1 (Homo sapiens) (UniProt P63096); test: qHTS Assay for Inhibitors of RGS12 GoLoco Motif Activity (Green Fluorophore) (AID 879);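 further: 0% = labeled peptide with Gαi1 and full inhibition = labeled peptide alone without protein; negative values mean loss of peptide binding seen as reduced polarization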
Method in brief: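 A drop in FITC polarization marked displacement of the FITC-tagged RGS12 GoLoco peptide (10 nM) from Gαi1 (50 nM). Compounds were incubated 10 min at room temperature in Tris pH 7.5 buffer containing 150 mM NaCl, 0.1 mM GDP and 0.05% NP40; unlabeled peptide titration served as control.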

[8] = target: Cytochrome P450 3A4 (Homo sapiens) (UniProt P08684); test: qHTS Assay for Activators of Cytochrome P450 3A4 (AID 885); further: nearly all actives have a fitted effect of over 65% in size
Method in brief: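 Luminescent readout of luciferin formed from 25 uM Luciferin-PPXE (KM level) by 20 nM CYP3A4 in 200 mM KPO4, with 60 min NADPH-driven reaction at room temperature after 10 min compound exposure. Ketoconazole (57 uM) defined 100% inhibition.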

[9] = target: Cytochrome P450 2D6 (Homo sapiens) (UniProt P10635); test: qHTS Assay for Inhibitors and Substrates of Cytochrome P450 2D6 (AID 891); further: potency means the concentration at half of the fitted maximal effect; nearly all actives have a fitted effect of over 60% in size
Method in brief: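 Luminescent read-out of luciferin formed by 5 nM human CYP2D6 demethylating 30 uM Luciferin-ME EGE (Km level) over 60 min at room temperature after NADPH regeneration addition. Data normalized to full inhibition by 1.43 uM quinidine.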

[10] = target: Muscarinic acetylcholine receptor M1 (Rattus norvegicus) (UniProt P08482); test: qHTS Assay for Antagonists of Acetylcholine Muscarinic M1 Receptor: Measurement of IP-One Response (AID 944); further: potency means the concentration at half of the fitted maximal effect; nearly all actives have a fitted effect of over 75% in size
Method in brief: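 Antagonism was measured as loss of carbachol-driven (EC80) IP1 accumulation in CHO cells carrying rat M1, using a homogeneous IP-One TR-FRET kit read at 620 and 665 nm.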

[11] = target: Pyruvate kinase (Leishmania mexicana) (UniProt Q27686); test: qHTS Validation Assay for Inhibitors of Leishmania Mexicana Pyruvate Kinase (AID 945);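 further: 0% = DMSO only neutral control wells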
Method in brief: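 Eight-point qHTS titrations in triplicate, data normalized to DMSO neutral control. Reaction: 0.2 nM LmPYK E451W mutant, 0.5 mM PEP, 0.1 mM ADP, 7 mM MgCl2, pH 7.2, one hour at room temperature; luminescent ATP detection.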

[12] = target: Pyruvate kinase PKM (Homo sapiens) (UniProt P14618); test: qHTS Assay for Activators of Human Muscle Pyruvate Kinase (AID 954; active means well fitted curve in the direction sought with a large enough effect, not every such curve was filed as active;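 further: 0% = uninhibited enzyme and -100% = no enzyme or full thiadiazolimine inhibition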)
Method in brief: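 ATP production by PKM2 detected via luciferase luminescence after 1 h room-temperature reaction (0.1 nM enzyme, PEP at Km 0.5 mM, ADP 0.1 mM, pH 7.2 imidazole buffer). Inhibition scaled to no-enzyme control; activation referenced to 0.3 nM enzyme wells.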

[13] = target: Alpha-galactosidase A (Homo sapiens) (UniProt P06280); test: Counterscreen for Glucocerebrosidase Inhibitors: qHTS Assay for Human alpha-Galactosidase at pH 4.5 (AID 992); further: 0% is about no effect
Method in brief: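 Fluorogenic 1536-well qHTS at pH 4.5 (citrate, Tween-20): 2 nM enzyme, 80 uM 4-MU-alpha-galactoside, 20 min room temperature, NaOH/glycine stop. Titration 0.7 nM to 77 uM, data normalized to no-enzyme and full-activity controls, Hill-fitted AC50.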

[14] = target: alpha-glucosidase (Oryza sativa, rice) (UniProt Q653V4); test: Counterscreen for Glucocerebrosidase Inhibitors: qHTS Assay for Rice alpha-Glucosidase at pH 5.0 (AID 997);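 further: 0% = full activity with enzyme and -100% = basal without enzyme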
Method in brief: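 Endpoint fluorogenic assay at pH 5.0: compounds (0.7 nM to 77 uM) titrated against 4 nM rice enzyme and 400 uM 4-MU-alpha-glucoside for 20 min at room temperature; NaOH/glycine stop, read ex 365/em 440 nm, Hill-fitted AC50.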

[15] = Validation of Assay for Modulators of Lamin A Splicing (AID 1459; active means well fitted curve in the direction sought with a large enough effect in the signal ratio; the % refers to the signal ratio;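 further: cells exposed to compound for two days before reading; 0% is about no effect; ratio rise marks activators and ratio drop marks inhibitors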)
Method in brief: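 S3 HeLa cells stably expressing a lamin A-EGFP splicing minigene and DsRed2 were seeded at 600 cells/well in Opti-MEM with 2% FBS, pin-dosed, and incubated 48 hrs at 37 °C, 5% CO2. Laser-scanning cytometry (488 nm) gave GFP/RFP total intensity ratio.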

[16] = qHTS Assay for Lipid Storage Modulators (AID 1519; calls by dose curve); details: Drosophila S3 cells, BODIPY lipid droplet/cell ratio, laser cytometry, cells loaded with oleic acid
Method in brief: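 Cells seeded at 5,000 per well were treated with compounds over a concentration series and loaded with oleic acid (400 uM, as added). Lipid droplet fluorescence (488 nm excitation, 500-530 nm channel) was read by laser-scanning cytometry and normalized to 20 uM Triacsin C.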

[17] = target: DNA repair nuclease/redox regulator APEX1 (Homo sapiens) (UniProt P27695); test: qHTS Validation Assay for Inhibitors of the Human Apurinic/apyrimidinic Endonuclease 1 (APE1) (AID 1705;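 further: TAMRA fluorescence gain over two minutes as APE1 cuts a quenched THF abasic duplex; on the % scale 0 is the no-effect control and ±100 the full control effect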)
Method in brief: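 Human APE1 was preincubated with compound for 15 min at room temperature, then 50 nM (final) THF-abasic double-stranded DNA substrate bearing 5'-TAMRA and 3'-BHQ-2 was added. Incision-driven fluorescence rise (ex 525/em 598 nm) was read kinetically.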

[18] = Counterscreen for APE1 Inhibitors: Fluorescent Dye Displacement Validation Assay (AID 1707);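 further: plate controls were ThO with dsDNA and no compound for no effect and ThO without dsDNA for full effect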
Method in brief: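 Counterscreen flags promiscuous DNA binders: compounds displacing ThO from duplex DNA (abasic THF site, 50 nM) reduce 540 nm emission (480 nm excitation). ThO 250 nM final; Tris-HCl pH 7.5 with NaCl, MgCl2 and Tween-20.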

[19] = target: Endonuclease 4 (Escherichia coli (strain K12)) (UniProt P0A6C1); test: Counterscreen for APE1 Inhibitors: qHTS Validation Assay for Inhibitors of Endonuclease IV (AID 1708); further: on the % scale 0 is the no-effect control and ±100 the full control effect
Method in brief: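 Measured as reaction progress, the fluorescence gain between first and third kinetic reads after adding 50 nM TAMRA/BHQ-2 THF duplex to 2 nM enzyme preincubated 15 min with compound; 2 mM MgCl2, pH 7.5.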

[20] = qHTS for differential inhibitors of proliferation of Plasmodium falciparum line 7G8 (AID 1815);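 further: potency means the concentration at half of the fitted maximal effect; parasite growth measured after three days of incubation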
[21] = qHTS for differential inhibitors of proliferation of Plasmodium falciparum line D10 (AID 1877);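 further: parasites grown with compound for 72 h before DNA staining; plate controls were vehicle wells for no effect and reference inhibitor wells for full effect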
[22] = qHTS for differential inhibitors of proliferation of Plasmodium falciparum line W2 (AID 1883); details: Potency: Plasmodium falciparum W2 proliferation inhibition;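 further: potency means the concentration at half of the fitted maximal effect; parasites grown with compound for 72 h before lysis and staining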
[23] = target: Ferritin light chain (Equus caballus) (UniProt P02791); test: qHTS Validation Assay for Identification of Novel General Anesthetics (AID 2323); further: on the % scale 0 is the no-effect control and ±100 the full control effect
Method in brief: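 Competitive displacement of profluorescent 1-aminoanthracene (1-AMA, 50% saturated solution in PBS) from 10 uM horse-spleen apoferritin. Compounds incubated 10 min at room temperature; fluorescence read at 380 nm excitation/535 nm emission, normalized to free 1-AMA and complex, fitted with four-parameter Hill equation.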

[24] = target: ATP-dependent DNA helicase Q1 (Homo sapiens) (UniProt P46063); test: qHTS Validation Assay for Inhibitors of RecQ-Like Dna Helicase 1 (RECQ1) (AID 2353);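 further: plate controls were DMSO vehicle for no effect and enzyme-free control for full effect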
Method in brief: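 RECQ1T1 50 nM; forked duplex (20 bp + 30-nt ss tails) 200 nM, ATP 2 mM final; pH 8.0, 2 mM MgCl2, 2.5 ug/ml poly(dI-dC); 15 min compound preincubation; discontinuous kinetic read over 2 h at RT.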

[25] = Cytometric Cell-Based qHTS for Inhibitors of the mTORC1 Signaling Pathway in MEF (Tsc2-/-, p53-/-) Cells (AID 2660);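 further: Tsc2 and p53 null MEFs carrying empty vector with compound for 24 h; percent of cells above a phospho-rpS6 to PI ratio cutoff in each well; plate controls were DMSO for no effect and rapamycin for full effect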
Method in brief: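 Immunofluorescence qHTS of rpS6 Ser235/236 phosphorylation: MEFs (Tsc2-/-, p53-/-) treated 24 h, 37 C, in DMEM + 10% FBS. Alexa-488 signal normalized to PI count, referenced to rapamycin (7.5 nM) and DMSO; PI cell number recorded for viability.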

[26] = High Content Imaging Cell-Based qHTS for Inhibitors of the mTORC1 Signaling Pathway in MEF (Tsc2-/-, p53-/-) Cells (AID 2666); details: at 38.3 µM (top of the series);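 further: percent of cells scored positive for phospho-rpS6 Ser235/236 immunostaining by imaging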
Method in brief: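 Inhibition of rpS6 phosphorylation is measured by immunofluorescence imaging in empty-vector Tsc2-/-, p53-/- mouse embryonic fibroblasts after 24 hrs compound exposure at 37 degree Celsius. Results are reported as % positive cells per well.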

[27] = High Content Imaging Cell-Based qHTS for Inhibitors of the mTORC1 Signaling Pathway in MEF Cells (AID 2667);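 further: Tsc2-/- p53-/- MEFs stably re-expressing wild-type Tsc2 exposed 24 h; plate controls were DMSO wells for no effect and rapamycin control wells for full effect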
Method in brief: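 Fixed-cell imaging of phospho-S6 (Ser235/236, Alexa-488) after 24 hrs of compound treatment at 37 degree Celsius. Signal was normalized to Hoechst, and thresholds from the highest and lowest wells split cells into % active versus % non-active.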

[28] = Cytometry Cell-Based qHTS for Inhibitors of the mTORC1 Signaling Pathway in MEF cells (AID 2668);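 further: Tsc2-/- p53-/- mouse embryonic fibroblasts stably re-expressing wild-type Tsc2; percent cells positive for phospho-rpS6 Ser235/236 relative to propidium iodide stain; plate controls were DMSO wells for no effect and 7.5 nM rapamycin control wells for full effect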
Method in brief: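 WT MEFs (Tsc2-/-, p53-/- stably re-expressing WT Tsc2) in DMEM + 10% FBS received compounds 24 hrs after plating, for 24 hrs at 37 degree Celsius. Fixed cells stained with Alexa-488 anti-phospho-rpS6 Ser235/236 and propidium iodide; laser-scanning cytometry read-out.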

[29] = Validation screen for small molecules that induce DNA re-replication in MCF 10A normal breast cells (AID 463097); further: 0% is about no effect; nearly all actives have a fitted effect of over 60% in size
Method in brief: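 Readout: Hoechst nuclear fluorescence intensity, 405 ex / 500-530 em, by scanning plate imager; re-replication scored as increase in nuclei with elevated DNA content. Cells exposed to compound 48 hr, 37 C, 5% CO2 beforehand.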

[30] = target: DNA polymerase III PolC-type (Bacillus subtilis (strain 168)) (UniProt P13267); test: qHTS Validation Assay for the Inhibitors of DNA Replication in Gram-Positive Bacteria (AID 485295);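 further: PicoGreen fluorescence of double-stranded DNA made on primed circular M13 template; 0% = DMSO wells and -100% = EDTA-quenched background wells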
Method in brief: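 Reconstituted B. subtilis holoenzyme (Pol III, beta clamp, SSB, primase) was preincubated with compound at room temperature, then given single-stranded circular M13Gori plus dNTPs and NTPs. EDTA-containing PicoGreen stopped the reaction, and dsDNA product was read by fluorescence.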

[31] = target: Tumor susceptibility gene 101 protein (Homo sapiens) (UniProt Q99816); test: qHTS Validation Assay for Iinhibitors of HIV-1 Budding by Blocking the Interaction of PTAP/TSG101 (AID 485342; calls by dose curve; further: 0% is about no effect)
Method in brief: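 Tsg101 binding domain (10 uM final) in pH 7.5 HEPES/NaCl/Tween 20/EDTA/TCEP buffer was mixed with pin-transferred compounds, then FITC-labeled PTAP peptide (50 nM final) was added; after 20 min at r.t., fluorescence polarization was read.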

[32] = qHTS Validation Assay to Find Inhibitors of Chronic Active B-Cell Receptor Signaling (AID 485345; active means well fitted curve in the direction sought with a large enough effect in the main read-out, with a control signal flat, not every such curve was filed as active;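 further: 0% = untreated basal cells and 100% = 10 µM MG-132 proteasome inhibitor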)
Method in brief: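 TMD8 ABC-DLBCL cells with dox-inducible green luciferase–IκBα fusion and red native luciferase; compounds 46 uM–3 nM, 4 h at 37C with doxycycline in 0.5% FBS IMDM. Green/red ratio normalized to basal and 10 uM MG-132.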

[33] = Quantitative high throughput screen for delayed death inhibitors of the malarial parasite plastid, 96 hour incubation (AID 488745); further: on the % scale 0 is the no-effect control and ±100 the full control effect; nearly all actives have a fitted effect of over 70% in size
Method in brief: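 Two-generation (96 h) exposure of luciferase-reporter P. falciparum in erythrocytes, 2% hematocrit, 0.1% parasitemia final, 37 C, 5% CO2, RPMI 1640 with 0.5% Albumax. Growth inhibition scored by reduced luminescence.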

Chain of Glucocorticoid receptor (Homo sapiens) (P04150 whole entry, looked up, the tested form may be a part): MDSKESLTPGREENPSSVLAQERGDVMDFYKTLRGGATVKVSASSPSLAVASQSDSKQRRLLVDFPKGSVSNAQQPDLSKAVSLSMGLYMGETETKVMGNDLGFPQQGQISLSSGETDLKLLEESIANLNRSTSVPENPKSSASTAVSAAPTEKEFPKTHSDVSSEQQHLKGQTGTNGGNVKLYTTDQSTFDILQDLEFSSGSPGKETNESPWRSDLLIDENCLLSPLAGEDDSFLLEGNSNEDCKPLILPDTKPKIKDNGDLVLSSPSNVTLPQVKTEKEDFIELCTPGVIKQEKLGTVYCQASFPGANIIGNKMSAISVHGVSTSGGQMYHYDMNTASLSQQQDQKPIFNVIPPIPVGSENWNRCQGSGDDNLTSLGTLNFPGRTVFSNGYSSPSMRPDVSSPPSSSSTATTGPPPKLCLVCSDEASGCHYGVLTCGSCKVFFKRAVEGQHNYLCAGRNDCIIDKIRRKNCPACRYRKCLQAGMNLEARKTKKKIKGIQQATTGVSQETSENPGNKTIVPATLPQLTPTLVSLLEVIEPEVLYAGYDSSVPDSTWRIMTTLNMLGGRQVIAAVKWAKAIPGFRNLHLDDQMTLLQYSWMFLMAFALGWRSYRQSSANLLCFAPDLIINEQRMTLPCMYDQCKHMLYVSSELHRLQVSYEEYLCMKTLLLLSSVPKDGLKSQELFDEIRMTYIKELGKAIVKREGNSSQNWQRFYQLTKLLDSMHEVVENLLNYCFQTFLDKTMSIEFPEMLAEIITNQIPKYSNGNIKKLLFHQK
Chain of Cytochrome P450 3A4 (Homo sapiens) (P08684 whole entry, looked up): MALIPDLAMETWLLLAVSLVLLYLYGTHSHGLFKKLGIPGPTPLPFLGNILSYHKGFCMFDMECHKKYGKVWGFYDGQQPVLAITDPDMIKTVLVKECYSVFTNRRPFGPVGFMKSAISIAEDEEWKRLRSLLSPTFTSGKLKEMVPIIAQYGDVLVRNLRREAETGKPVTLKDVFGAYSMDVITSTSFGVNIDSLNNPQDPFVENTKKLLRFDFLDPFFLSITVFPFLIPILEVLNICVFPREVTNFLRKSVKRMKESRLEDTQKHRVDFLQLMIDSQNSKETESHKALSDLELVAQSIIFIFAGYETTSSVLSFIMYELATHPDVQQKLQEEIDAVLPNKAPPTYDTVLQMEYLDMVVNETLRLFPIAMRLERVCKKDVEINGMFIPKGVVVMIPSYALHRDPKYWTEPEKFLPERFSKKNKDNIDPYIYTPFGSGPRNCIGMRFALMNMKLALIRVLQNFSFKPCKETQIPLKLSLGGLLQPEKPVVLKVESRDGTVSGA
Chain of Guanine nucleotide-binding protein G(i) subunit alpha-1 (Homo sapiens) (P63096 whole entry, looked up): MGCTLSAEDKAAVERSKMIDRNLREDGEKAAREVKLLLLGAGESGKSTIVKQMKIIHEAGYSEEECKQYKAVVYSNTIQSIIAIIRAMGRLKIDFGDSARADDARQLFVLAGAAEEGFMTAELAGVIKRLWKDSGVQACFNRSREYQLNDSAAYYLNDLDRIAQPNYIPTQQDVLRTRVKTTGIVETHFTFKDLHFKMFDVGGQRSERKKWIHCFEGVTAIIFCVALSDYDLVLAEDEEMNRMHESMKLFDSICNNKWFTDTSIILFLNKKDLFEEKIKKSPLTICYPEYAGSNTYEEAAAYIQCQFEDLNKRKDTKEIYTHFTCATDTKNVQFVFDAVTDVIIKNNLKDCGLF
Chain of Cytochrome P450 1A2 (Homo sapiens) (P05177 whole entry, looked up): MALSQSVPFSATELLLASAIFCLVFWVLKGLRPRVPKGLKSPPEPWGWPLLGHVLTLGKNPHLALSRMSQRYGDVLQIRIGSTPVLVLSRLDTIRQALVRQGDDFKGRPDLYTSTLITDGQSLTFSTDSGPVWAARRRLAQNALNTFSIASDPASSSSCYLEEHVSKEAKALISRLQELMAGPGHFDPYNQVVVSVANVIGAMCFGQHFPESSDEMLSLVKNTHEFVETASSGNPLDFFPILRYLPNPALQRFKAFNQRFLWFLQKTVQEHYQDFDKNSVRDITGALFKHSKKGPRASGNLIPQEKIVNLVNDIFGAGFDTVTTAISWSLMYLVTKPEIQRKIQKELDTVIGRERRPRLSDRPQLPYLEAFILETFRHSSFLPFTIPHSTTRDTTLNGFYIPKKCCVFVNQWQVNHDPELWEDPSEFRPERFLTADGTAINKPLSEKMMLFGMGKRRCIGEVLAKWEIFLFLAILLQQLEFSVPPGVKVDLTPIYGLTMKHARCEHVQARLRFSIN
Chain of Cytochrome P450 2D6 (Homo sapiens) (P10635 whole entry, looked up): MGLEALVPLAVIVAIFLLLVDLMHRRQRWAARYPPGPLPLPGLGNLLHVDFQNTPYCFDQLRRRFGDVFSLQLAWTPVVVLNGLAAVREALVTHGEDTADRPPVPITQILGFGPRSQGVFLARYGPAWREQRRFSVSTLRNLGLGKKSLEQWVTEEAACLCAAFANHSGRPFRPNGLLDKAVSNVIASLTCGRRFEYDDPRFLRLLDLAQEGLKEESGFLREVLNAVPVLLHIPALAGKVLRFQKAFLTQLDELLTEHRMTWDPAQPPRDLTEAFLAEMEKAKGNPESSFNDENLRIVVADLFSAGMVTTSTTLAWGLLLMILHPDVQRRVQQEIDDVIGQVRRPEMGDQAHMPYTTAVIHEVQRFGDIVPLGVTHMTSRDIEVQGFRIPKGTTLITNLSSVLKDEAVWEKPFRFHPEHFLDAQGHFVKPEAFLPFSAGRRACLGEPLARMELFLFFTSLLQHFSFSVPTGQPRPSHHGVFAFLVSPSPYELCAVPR
Chain of Ferritin light chain (Equus caballus) (P02791 2-175 limits assumed): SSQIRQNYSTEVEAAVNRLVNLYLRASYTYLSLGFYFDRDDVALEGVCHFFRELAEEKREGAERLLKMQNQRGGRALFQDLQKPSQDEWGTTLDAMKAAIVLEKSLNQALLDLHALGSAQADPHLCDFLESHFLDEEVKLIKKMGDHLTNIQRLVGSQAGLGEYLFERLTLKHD
Chain of Pyruvate kinase PKM (Homo sapiens) (P14618 whole entry, looked up): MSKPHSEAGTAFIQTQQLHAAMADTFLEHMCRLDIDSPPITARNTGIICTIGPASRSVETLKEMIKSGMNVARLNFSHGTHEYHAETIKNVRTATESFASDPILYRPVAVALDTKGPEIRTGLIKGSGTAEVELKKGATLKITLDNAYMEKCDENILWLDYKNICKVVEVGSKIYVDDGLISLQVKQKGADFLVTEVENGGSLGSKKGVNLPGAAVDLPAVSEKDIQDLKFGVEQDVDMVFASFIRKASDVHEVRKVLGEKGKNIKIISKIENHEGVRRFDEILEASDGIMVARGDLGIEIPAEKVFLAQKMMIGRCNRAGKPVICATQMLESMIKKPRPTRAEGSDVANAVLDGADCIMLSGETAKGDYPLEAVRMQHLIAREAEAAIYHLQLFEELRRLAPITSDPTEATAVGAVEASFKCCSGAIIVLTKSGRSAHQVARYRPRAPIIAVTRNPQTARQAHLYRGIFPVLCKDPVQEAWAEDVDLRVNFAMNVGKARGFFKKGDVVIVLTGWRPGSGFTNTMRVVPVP
Chain of ATP-dependent DNA helicase Q1 (Homo sapiens) (P46063 whole entry, looked up): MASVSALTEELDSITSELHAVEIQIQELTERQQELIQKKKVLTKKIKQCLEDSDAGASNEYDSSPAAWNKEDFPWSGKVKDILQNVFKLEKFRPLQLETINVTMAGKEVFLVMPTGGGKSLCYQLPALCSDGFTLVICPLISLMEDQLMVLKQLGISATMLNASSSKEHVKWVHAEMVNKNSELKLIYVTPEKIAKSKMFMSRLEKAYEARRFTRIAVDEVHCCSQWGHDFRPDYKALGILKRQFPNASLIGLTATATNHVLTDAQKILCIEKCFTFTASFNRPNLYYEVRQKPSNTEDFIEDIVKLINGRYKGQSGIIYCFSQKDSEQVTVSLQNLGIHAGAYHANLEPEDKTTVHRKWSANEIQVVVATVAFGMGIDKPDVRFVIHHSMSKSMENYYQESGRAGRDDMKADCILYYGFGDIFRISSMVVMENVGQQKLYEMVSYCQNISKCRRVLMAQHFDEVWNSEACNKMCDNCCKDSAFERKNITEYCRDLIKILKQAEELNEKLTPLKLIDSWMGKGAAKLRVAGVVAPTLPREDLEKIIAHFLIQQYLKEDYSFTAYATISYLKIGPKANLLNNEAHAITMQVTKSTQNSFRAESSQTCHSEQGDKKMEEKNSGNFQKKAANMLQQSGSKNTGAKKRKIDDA
Chain of Tumor susceptibility gene 101 protein (Homo sapiens) (Q99816 whole entry, looked up, the tested form may be a part): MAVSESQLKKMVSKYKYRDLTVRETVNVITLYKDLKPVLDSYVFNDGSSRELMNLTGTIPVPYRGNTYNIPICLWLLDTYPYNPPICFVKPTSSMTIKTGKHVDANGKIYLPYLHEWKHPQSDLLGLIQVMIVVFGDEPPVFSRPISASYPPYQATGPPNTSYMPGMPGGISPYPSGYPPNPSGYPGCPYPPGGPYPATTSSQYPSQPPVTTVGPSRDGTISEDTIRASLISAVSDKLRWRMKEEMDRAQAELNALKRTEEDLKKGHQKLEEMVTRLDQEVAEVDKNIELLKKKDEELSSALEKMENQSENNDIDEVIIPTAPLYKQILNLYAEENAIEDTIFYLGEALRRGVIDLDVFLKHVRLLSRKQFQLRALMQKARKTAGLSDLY
Chain of Muscarinic acetylcholine receptor M1 (Rattus norvegicus) (P08482 whole entry, looked up): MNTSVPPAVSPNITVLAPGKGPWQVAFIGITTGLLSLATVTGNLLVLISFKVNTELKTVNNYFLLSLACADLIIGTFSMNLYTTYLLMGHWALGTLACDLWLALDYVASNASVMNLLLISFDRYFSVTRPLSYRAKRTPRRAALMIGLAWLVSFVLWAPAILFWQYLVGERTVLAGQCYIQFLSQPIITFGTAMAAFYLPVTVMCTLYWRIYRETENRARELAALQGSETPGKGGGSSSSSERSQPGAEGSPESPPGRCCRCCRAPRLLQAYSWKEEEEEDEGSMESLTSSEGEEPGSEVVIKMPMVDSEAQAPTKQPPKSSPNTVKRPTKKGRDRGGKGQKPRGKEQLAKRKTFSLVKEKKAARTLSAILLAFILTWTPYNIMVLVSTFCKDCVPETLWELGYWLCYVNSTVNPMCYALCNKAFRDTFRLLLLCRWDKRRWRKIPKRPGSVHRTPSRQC

C1CCC(N=C(NC23CC4CC(CC(C4)C2)C3)N2CCOCC2)CC1
-17.8%: max response ([16]; measured here: lipid channel max response)
active: Potency [9] 0.631 µM | Potency [10] 17.8 µM | Potency [20] 7.94 µM | Potency [22] 7.08 µM
inactive: activity change, negative = inhibition [1] 8.68% | Potency [2] | activity, negative = inhibition [3] 17.1% | Potency [4] > 46 µM | Potency [5] > 46 µM | Potency [6] | outcome [7] | Potency [8] | Potency [11] | outcome [12] | outcome [13] | outcome [14] | outcome [15] | activity change, negative = inhibition ([16]; at 57.5 µM (top of the series)) 1.57% | Potency [17] | Potency [18] | Potency [19] | Potency [21] | outcome [23] | Potency [24] | outcome [25] | outcome [26] | Potency [27] | Potency [28] | Potency [29] | Potency [30] | outcome [31] | outcome [32] | Potency [33]
-18.7%: max response ([16]; measured here: cell count channel max response)
